Source: PubChem BioAssay
CBX7 AlphaScr: CBX7 inhibition, primary AlphaScreen | normalised signal (fraction of DMSO) (no concentration beside the values) | actives 1.1% (n = 66,000) | AlphaScreen His6-CBX7 / biotin-H3K27me3 peptide binding; hits give low values; in the data active = normalised signal below about 0.5
Target sequence (O95931 whole entry, looked up): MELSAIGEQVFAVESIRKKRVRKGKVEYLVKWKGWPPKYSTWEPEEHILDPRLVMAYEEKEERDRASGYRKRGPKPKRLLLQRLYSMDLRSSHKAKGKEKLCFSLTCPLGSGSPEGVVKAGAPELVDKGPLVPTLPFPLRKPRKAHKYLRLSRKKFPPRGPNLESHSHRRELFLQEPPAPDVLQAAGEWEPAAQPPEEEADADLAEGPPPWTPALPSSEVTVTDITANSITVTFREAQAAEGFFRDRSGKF
Large screens that a line does not name were inactive. Shown is part of a subset that was picked to be rich in hits.

O=C(Nc1ccc(F)cc1)C(Cc1ccccc1)NS(=O)(=O)c1cccc2cccnc12 (stereo unspecified)	none
O=C(CN1C(=O)CSc2ccccc21)NCCN1CCOCC1	CBX7 AlphaScr 0.479
Cc1ccc2c(c1)N(C(C)C(=O)NCc1ccccc1)C(=O)CO2 (stereo unspecified)	none
COc1ccc(-n2cnc3cc(NCc4nc5ccccc5n4C)ccc32)cc1	CBX7 AlphaScr 0.41
CC1CN(CC(O)COc2ccccc2)C(C)CC1=O (stereo unspecified)	none
Cc1ccccc1NC(=O)CC1Sc2ccc(C(F)(F)F)cc2NC1=O (stereo unspecified)	none
CC(CC(=O)NC1CCCCCCC1)CC1=NS(=O)(=O)c2ccccc2N1 (stereo unspecified)	none
CCc1nnc(NC(=O)Cn2nc(Cc3cccnc3)c3ccccc3c2=O)s1	none
Cc1ccn2c(NC3CCCCC3)c(-c3cccnc3)nc2c1	none
CCOC(=O)c1ccc(Nc2nnc(C(C)(C)C)c(=O)[nH]2)cc1	CBX7 AlphaScr 0.496
COc1ccc(OC)c(NS(=O)(=O)c2ccc(OC)c3ncccc23)c1	none
O=C(Nc1ccc(Cl)cc1)C1CCN(S(=O)(=O)c2cccnc2)CC1	none
CCOC(=O)c1sc2ncn(CC(=O)Nc3ccccc3OC)c(=O)c2c1C	none
CCN(CCCNS(=O)(=O)c1ccc2c(c1)CCN2C(C)=O)Cc1ccccc1	none
Fc1ccc(CSc2nc3ccccc3n2Cc2ccc(Cl)cc2Cl)cc1	none
CCN(CC)S(=O)(=O)c1ccc(C(=O)Nc2nnc(-c3ccc(Cl)s3)o2)cc1	none
CCCCOc1ccc(-c2nc3ncccn3c2NC2CCCCC2)cc1	none
COc1ccc(C2=NOC(C(=O)N3CCCCC3)C2)cc1 (stereo unspecified)	none
Cc1cc(C)cc(NC(=O)CSc2nccn2-c2ccccc2)c1	none
Cc1ccc(-c2cc(C(=O)NCC3COc4ccccc4O3)c3ccccc3n2)cc1C (stereo unspecified)	none
Cc1ccc(-c2noc(-c3ccc(C(C)(C)C)cc3)n2)cc1	none
Cc1cc(N2CCC(C)CC2)nc2ccc(NC(=O)C(C)Oc3ccc(Cl)cc3Cl)cc12 (stereo unspecified)	none
CCOc1ccc(N2CCc3c2nc2ccc(Br)cc2c3N)cc1	CBX7 AlphaScr 0.21
C=CCN(CC=C)S(=O)(=O)c1ccc(C(=O)Nc2sc3c(c2C(=O)OC)CCN(C)C3)cc1	none
COc1ccc(C(=O)N2CC(=O)Nc3ccc(C)cc3C2c2ccc(F)cc2)c(OC)c1 (stereo unspecified)	CBX7 AlphaScr 0.3
Cc1ccc2c(c1)-c1c(cnn1CC(=O)Nc1ccc(Cl)cc1)CO2	none
COc1ccccc1NC(=O)c1sc2nc(-c3ccc(F)cc3)cn2c1C	none
CCOc1ccc(-n2ccnc2SCC(=O)Nc2ccccc2OCC)cc1	none
O=C(Nc1ccc(Cc2ccncc2)cc1)C12CC3CC(CC(C3)C1)C2	none
COc1ccc(-c2nc3cc(NC(=O)C4CCCCC4)ccc3o2)cc1	none
O=C(Nc1cc(-c2nc3ccccc3s2)ccc1Cl)c1ncn[nH]1	none
O=C(NCc1ccccc1)C1CCN(c2nnc(-n3cccc3)s2)CC1	none
COC(=O)c1c[nH]n2c(=O)c(Cc3ccc(F)cc3Cl)c(C)nc12	none
O=C1c2ccccc2C(=O)N1C1C(=O)N(c2ccc(Br)cc2)C1c1ccc(F)cc1 (stereo unspecified)	none
CCCCNC(=O)CSc1nc(NCCOC)c2ccccc2n1	none
Clc1ccc(Nc2c(-c3ccccn3)nc3cnccn23)cc1	none
CCOC(=O)N1CCN(c2ccc3nnc(CCC(=O)Nc4ccc(C)cc4)n3n2)CC1	none
CCN(c1ccccc1)S(=O)(=O)c1ccc(C(=O)Nc2nnc(C3CC3)o2)cc1	CBX7 AlphaScr 0.0661
COc1ccc(-n2cnc3cc(NS(=O)(=O)c4ccccc4)ccc32)cc1	none
COc1ccccc1CN1C(=O)c2ccccc2C1C(=O)NC1CCCCCCC1 (stereo unspecified)	none
O=C(Nc1ccc2c(c1)OCO2)[C@H](Cc1ccccc1)N1Cc2ccccc2C1=O	CBX7 AlphaScr 0.417
O=C(CSc1nccn1-c1ccc(Cl)cc1)Nc1cccc(C(F)(F)F)c1	CBX7 AlphaScr 0.45
Cc1ccc(-c2noc(CCC(=O)NC(C)CCc3ccccc3)n2)cc1 (stereo unspecified)	none
Cc1ccc(NC(=O)C(NS(=O)(=O)c2ccc3nc(C)sc3c2)C(C)C)cc1 (stereo unspecified)	none
COc1cccc(-c2nnc(NC(=O)c3ccc(S(=O)(=O)N4CCOCC4)cc3)o2)c1	none
CCCCCCNC(=O)CCc1c(C)nc2c(-c3ccccc3)c(C)nn2c1C	none
O=C(c1cc(-c2ccncc2)nc2ccccc12)N1CCN(c2ccccn2)CC1	none
COc1cc(OC)cc(-c2nnc(NC(=O)c3ccc(S(=O)(=O)N(C)Cc4ccccc4)cc3)o2)c1	CBX7 AlphaScr 0.076
O=[N+]([O-])c1ccc(-n2nc(-c3ccc(Cl)cc3)cc2-c2ccc(Cl)cc2)c(Cl)c1	none
Cc1ccn2c(NC3CCCC3)c(-c3ccccn3)nc2c1	CBX7 AlphaScr 0.43
CCOC(=O)c1nc(Nc2cccc(C(=O)O)c2)c2ccccc2n1	none
COc1ccc(C(=O)NCc2nnc(SCC(=O)NCc3ccc4c(c3)OCO4)o2)cc1	none
CC(C(=O)NCc1ccccn1)N1C(=O)COc2ccc(Cl)cc21 (stereo unspecified)	none
CC(C)c1ccc(NC(=O)Nc2ccc3snnc3c2)cc1	none
COc1cccc(-c2nnc(NC(=O)c3ccc(S(=O)(=O)N(C)Cc4ccccc4)cc3)o2)c1	CBX7 AlphaScr 0.103
Cc1ccc2nc3c(c(N)c2c1)CCN3c1ccccc1	none
